LMNA splice mod: LMNA splicing modulation. HeLa LMNA splicing GFP/RFP minigene ratio, 48 h. Potency, µM (top dose mostly 46.1 µM), for the others: top-dose ratio change, negative = inhibition, usual class: inhibitors. 200,000 compounds, 0.01% hits. AID 1487; active = well fitted inhibition curve with a large enough effect in the signal ratio, with a control signal flat, not every such curve was filed as active; inconclusive = small, poorly fitted or top-dose-only effect, or effect the other way, or a change in a side signal; the % refers to the signal ratio; note: % is set by controls: 0 for no effect and ±100 for the full control effect
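S3 HeLa stable clones carrying a lamin A-EGFP splicing minigene plus DsRed2 were seeded at 600 cells/well in Opti-MEM with 2% FBS, pin-dosed and incubated 48 h at 37°C. Acumen cytometry (488 nm) gave the GFP/RFP total-intensity ratio.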
HTT aggregate: inhibitors of mutant huntingtin aggregate formation in PC12 cells | PC12 HttQ103-GFP aggregates, Acumen cytometry, 40 h | Potency, µM (doses to about 46.1 µM), for the others: top-dose activity change, negative = inhibition, usual class: inhibitors | 220,000 compounds, 1.1% hits; active = well fitted curve in the direction sought with a large enough effect; inconclusive = small, poorly fitted or top-dose-only effect, or another doubt; inactive = no such curve, though single readings can be large; an effect the other way counts as inactive or inconclusive; note: % is set by controls: 0 for no effect and ±100 for the full control effect; nearly all actives have a fitted effect of over 60% in size
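PC12 cells stably carrying ecdysone-inducible HTT exon 1 Q103–GFP were induced with tebufenozide (100 nM final) and treated with library compounds in titration. GFP aggregates in lysates were counted by laser scanning cytometry.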
HTT cytoprotect: cytoprotection in Huntington HTT-Q103 PC12 cell model | Potency, µM (series often up to 56.4 µM), without a hit: cytoprotection (ATP increase), usual class: activators | 230,000 compounds, 0.14% hits | PC12 HTT-Q103 induced, cytoprotection, ATP luminescence, 40 h | AID 1471; active = well fitted curve in the direction sought with a large enough effect; inconclusive = small, poorly fitted or top-dose-only effect, or another doubt; inactive = no such curve, though single readings can be large; an effect the other way counts as inactive or inconclusive; note: % of control where 0% means no effect; nearly all actives have a fitted effect of over 45% in size
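PC12 cells stably carrying ecdysone-inducible Htt exon 1 (Q103)–GFP were induced with 100 nM tebufenozide (final) alongside library compounds in a dose series. Cytoprotection was scored as retained ATP by ATPlite luminescence.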
HPGD inh: HPGD (human) dehydrogenase inhibition; P15428; purified HPGD, NADH fluorescence kinetic, PGE2 substrate; Potency, µM, inactives show at the top dose activity change, negative = inhibition, most hits filed as inhibitors; 150,000 compounds, 4.3% hits; AID 894; note: % is set by controls: 0 for no effect and ±100 for the full control effect
Target sequence (P15428 whole entry, looked up): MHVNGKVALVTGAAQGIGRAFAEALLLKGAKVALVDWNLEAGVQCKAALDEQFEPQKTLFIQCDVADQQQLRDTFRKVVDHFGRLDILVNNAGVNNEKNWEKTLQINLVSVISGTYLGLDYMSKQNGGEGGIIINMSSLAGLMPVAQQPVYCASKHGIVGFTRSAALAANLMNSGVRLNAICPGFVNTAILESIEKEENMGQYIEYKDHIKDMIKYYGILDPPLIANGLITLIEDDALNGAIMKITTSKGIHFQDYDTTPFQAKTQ
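NADH formation kinetics: reaction with 30 uM PGE2 and 1 mM NAD+ (final), 20 nM enzyme, Tris-HCl pH 8 with Tween 20, after 15 min compound preincubation at room temperature. Fluorescence change, last versus first of five reads.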
KDM4E inh: JMJD2E (human) inhibition. B2RXH2. JMJD2E catalytic domain, FDH-coupled NADH fluorescence (FDH is formaldehyde dehydrogenase). Potency, µM (highest dose often 57.1 µM), for the others: at the top dose activity change, negative = inhibition, hits mostly inhibitors. 230,000 compounds, 1.6% hits. AID 2147;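 note: 0% = wells with enzyme and -100% = buffer wells without enzyme; nearly all actives have a fitted effect of over 50% in size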
Target sequence (B2RXH2 1-337 limits assumed): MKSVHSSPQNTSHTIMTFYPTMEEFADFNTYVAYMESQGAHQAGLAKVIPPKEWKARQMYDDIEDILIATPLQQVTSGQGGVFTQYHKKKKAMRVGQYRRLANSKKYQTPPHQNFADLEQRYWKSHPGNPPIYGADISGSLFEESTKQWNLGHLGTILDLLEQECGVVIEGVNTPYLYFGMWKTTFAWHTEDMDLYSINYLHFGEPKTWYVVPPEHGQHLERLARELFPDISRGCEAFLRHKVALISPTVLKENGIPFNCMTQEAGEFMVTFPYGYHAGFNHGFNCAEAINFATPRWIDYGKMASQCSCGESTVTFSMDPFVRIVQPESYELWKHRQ
ALDH1A1 inh: ALDH1A1 (human) enzyme inhibition; P00352; Purified ALDH1A1, NADH fluorescence, propionaldehyde substrate; Potency, µM (doses to about 75.3 µM), for inactives: at the highest dose activity, negative = inhibition, hits mostly inhibitors; 220,000 compounds, 7.3% hits; AID 1030;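 note: plate controls were no enzyme wells and a reference inhibitor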
Numbers without * were called inactive; [ ] = remark or other dose. The list is not random: actives were taken first. Their share in the collection is about 9.2%. Unless noted, calls come from the whole dose curve; as a rule, active = well fitted inhibition curve with a large enough effect (not every such curve was filed as active); inconclusive = small, poorly fitted or top-dose-only effect, or another doubt; inactive = no such curve, though single readings can be large or run the other way. Potency is the fitted concentration of half-maximal effect.

For N#CCCN(CC#Cc1ccccc1)OCc1ccccc1 the results were HTT cytoprotect -10.2%[10 µM] and ALDH1A1 inh -15.4%[13.5 µM].
Screening O=S1(=O)[C@H]([C@H]2CC3c4ccccc4C2c2ccccc23)[C@@H](N2CCCCC2)[C@@H]1c1ccccc1 returned HTT cytoprotect 0.5%[10 µM], HPGD inh -12.2% and ALDH1A1 inh 7.6%[13.5 µM].
Screening O=C(COc1ccc(Cl)cc1)NCC(c1ccco1)S(=O)(=O)c1ccc(F)cc1 (stereo not drawn) returned LMNA splice mod 2.8%[46 µM].
Screening COc1cc(NC(=S)NC(=O)c2cc(C)cc(C)c2)ccc1NC(=O)c1cccs1 returned LMNA splice mod -10.1%, HTT aggregate 2.2%, HTT cytoprotect 7.5%[10 µM], HPGD inh -17.5%, KDM4E inh -5.0% and ALDH1A1 inh 14.1µM*.
`Clc1ccc(OCc2nn3c(-c4ccco4)nnc3s2)cc1` gave LMNA splice mod inconclusive, HTT aggregate inconclusive, HTT cytoprotect -12.6%, HPGD inh inconclusive, KDM4E inh -3.4% and ALDH1A1 inh 22.4µM*.
For CC(C)Cc1nn2c(=O)cc(COC(=O)c3ccccc3NC(=O)c3cccs3)nc2s1 the results were LMNA splice mod -4.3%[46 µM].
Screening CC(C)(c1ccccc1)c1ccc(OCCn2cnc3ccccc3c2=O)cc1 returned LMNA splice mod inconclusive, HTT aggregate inconclusive, HTT cytoprotect -32.9%, HPGD inh -19.1%, KDM4E inh -16.6% and ALDH1A1 inh -6.5%.
`COc1ccc(N2C(=O)CC(Sc3nnc(-c4ccccc4)o3)C2=O)cc1` (stereo not drawn) gave LMNA splice mod 2.5%, HTT aggregate 25.1µM*, HTT cytoprotect -150.5%, HPGD inh 22.4µM*, KDM4E inh 1.1% and ALDH1A1 inh 1.78µM*.
For COc1ccc(OCc2nn3c(-c4ccco4)nnc3s2)cc1 the results were LMNA splice mod -16.4%, HTT aggregate 1.7%, HTT cytoprotect -12.4%[0.074 µM], KDM4E inh -22.7% and ALDH1A1 inh 31.6µM*.
`CN1CCN(C(=O)c2cc(-c3ccco3)on2)CC1` gave LMNA splice mod 6.0%, HTT aggregate 6.9%, HTT cytoprotect 22.0%, HPGD inh 31.6µM*, KDM4E inh 1.1% and ALDH1A1 inh -4.7%.
CCOC(=O)C1CCCN(C(=O)COc2ccc(N(C)S(=O)(=O)c3ccc(F)cc3)cc2)C1 (stereo not drawn) was read as HTT aggregate 2.8%, HTT cytoprotect inconclusive, KDM4E inh -0.6% and ALDH1A1 inh 2.8%.
For Cc1nc(NS(=O)(=O)c2ccc(Br)cc2)c2c3c(sc2n1)CCC3 the results were LMNA splice mod 4.6%, HTT aggregate inconclusive, HTT cytoprotect -61.4%, HPGD inh -9.3%, KDM4E inh -17.1% and ALDH1A1 inh 12.6µM*.
Screening Cc1c(N=Cc2nc3ccccc3n2C)c(=O)n(-c2ccccc2)n1C returned LMNA splice mod 7.4%, HTT aggregate -4.4%, HTT cytoprotect -17.9%, HPGD inh -6.0%, KDM4E inh 1.4% and ALDH1A1 inh 7.5%.
For CCOC(=O)c1ccccc1NC(=O)c1ccc(NS(C)(=O)=O)cc1 the results were LMNA splice mod -10.4%, HTT aggregate -11.3%, HTT cytoprotect 5.0%[10 µM], HPGD inh 15.8µM*, KDM4E inh -7.9% and ALDH1A1 inh inconclusive.
`COc1cc(/C=N/NC(=O)/C(=C/c2ccccc2)CCO)ccc1O` gave LMNA splice mod -2.4%, HTT aggregate 2.0%, HTT cytoprotect 28.2%[1.9 µM], HPGD inh -3.1%, KDM4E inh 9.7% and ALDH1A1 inh -1.8%.
For O=c1/c(=C/c2ccco2)sc2n1CN(c1ccccc1)CN=2 the results were LMNA splice mod -3.2%, HTT aggregate 6.3%, HTT cytoprotect 2.7%, HPGD inh -17.6%, KDM4E inh -14.4% and ALDH1A1 inh -16.6%.
For CCOC(=O)C1(CCCc2ccccc2)CCN(C(=O)CCOC)CC1 the results were HTT aggregate 1.1%[9.22 µM], HTT cytoprotect -19.6%[10 µM], KDM4E inh 3.4% and ALDH1A1 inh 0.447µM*.
For N#Cc1cccc(NC(=O)N2CCC3(CC2)CCN(C(=O)c2csnn2)CC3)c1 the results were HTT cytoprotect -6.3%, HPGD inh -1.3% and ALDH1A1 inh inconclusive.
CCCCc1ccc(C2C(C#N)=C(N)SC(N)=C2C#N)s1 was read as LMNA splice mod 22.1%, HTT aggregate inconclusive, HTT cytoprotect 20.5%, HPGD inh 14.1µM*, KDM4E inh -28.8% and ALDH1A1 inh inconclusive.
Screening O=C(/C=C/c1ccc(O)c(O)c1)c1ccccc1O returned HTT aggregate -7.9%[9.22 µM], HTT cytoprotect -39.7%[10 µM] and KDM4E inh 25.1µM*.
`CCOC(=O)C1(CCCc2ccccc2)CCN(C(=O)CCc2cnn(C)c2)CC1` gave LMNA splice mod 5.2%[46 µM], HTT aggregate 1.1%[9.22 µM], HTT cytoprotect 24.0%[10 µM], KDM4E inh -9.1% and ALDH1A1 inh inconclusive.
Cc1ccccc1NC(=S)NNc1ncc(C(F)(F)F)cc1Cl was read as LMNA splice mod inconclusive, HTT aggregate inconclusive, HTT cytoprotect 12.3%, HPGD inh -12.7%, KDM4E inh -4.1% and ALDH1A1 inh 10µM*.
Screening CC(=O)N1CC(O)CC1C(=O)O (stereo not drawn) returned HTT aggregate -5.7% and HTT cytoprotect 12.9%.
For CC(CCCCC(=O)Nc1ccc(C(F)(F)F)cc1)NCCc1cnc[nH]1 (stereo not drawn) the results were HTT cytoprotect -14.9%, KDM4E inh 6.1% and ALDH1A1 inh -8.9%.
Screening O=C(CNC(=O)C(c1ccccc1)c1ccccc1)N/N=C/c1ccc(O)cc1O returned HTT aggregate -27.0%[9.22 µM], HTT cytoprotect -19.9%[10 µM] and KDM4E inh 20µM*.
`O=C(Cn1c(=O)ccc2cc(S(=O)(=O)N3CCCC3)ccc21)Nc1ccccc1` gave LMNA splice mod -2.7%[46 µM].
`O=C(CSc1ccc(Br)cc1)Nc1ccccc1Oc1ccccc1` gave LMNA splice mod inconclusive, HTT aggregate 18.0%, HTT cytoprotect 0.7%[1.9 µM], HPGD inh -14.3%, KDM4E inh 0.5% and ALDH1A1 inh -5.3%.
Screening O=[N+]([O-])c1cccc(-c2nc(Oc3ccc(Cl)cc3)c3ccccc3n2)c1 returned LMNA splice mod inconclusive, HTT aggregate -3.9%, HPGD inh 25.1µM*, KDM4E inh 0.0% and ALDH1A1 inh inconclusive.

Compound activity (PubChem BioAssay)
